According to PubChem BioAssay AID1159580 (chemical genetic matrix, 2015):
Out of some 5,500 compounds screened, about 2,000 (36%) were called active. About 18% were inconclusive and are not listed. No stated cut-off is given here; in the data, active means normalized growth mostly below about 0.91 (no sharp cut-off); inconclusive means no clear call, values can overlap the other calls; inactive means mostly above about 0.92. Some of the results follow.

Assay: chemical genetic growth profiling, strain panel (AID 1159580);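 further: tested at 20 µM; growth read once vehicle control cultures reached saturation at 30 °C; 1 = growth at the plate median or of vehicle wells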
Conditions: S. cerevisiae deletion strains, growth OD

Measured: normalized growth

CC(=O)Nc1ccc(S(=O)(=O)c2ccc(NC(C)=O)cc2)cc1
inactive: locus YAL021C, strain ccr4, stronger effect = lower value 1.03 | locus YAL026C, strain drs2, stronger effect = lower value 1.02 | locus YAL030W, strain snc1, stronger effect = lower value 1.02 | locus YBL061C, strain skt5, stronger effect = lower value 1.02 | locus YBR009C, strain hhf1, stronger effect = lower value 0.997 | locus YBR023C, strain chs3, stronger effect = lower value 1.01 | locus YBR171W, strain sec66, stronger effect = lower value 1.02 | locus YBR231C, strain swc5, stronger effect = lower value 1.02 | locus YBR279W, strain paf1, stronger effect = lower value 1.01 | locus YCL011C, strain gbp2, stronger effect = lower value 1.01 | locus YCL016C, strain dcc1, stronger effect = lower value 0.995 | locus YCL069W, strain vba3, stronger effect = lower value 1.02 | locus YCR088W, strain abp1, stronger effect = lower value 1.01 | locus YDL005C, strain med2, stronger effect = lower value 1.01 | locus YDL040C, strain nat1, stronger effect = lower value 1.02 | locus YDR001C, strain nth1, stronger effect = lower value 1.02 | locus YDR069C, strain doa4, stronger effect = lower value 1.02 | locus YDR137W, strain rgp1, stronger effect = lower value 1.03 | locus YDR159W, strain sac3, stronger effect = lower value 0.97 | locus YDR195W, strain ref2 1.02 | locus YDR297W, strain sur2, stronger effect = lower value 1.01 | locus YDR334W, strain swr1, stronger effect = lower value 1.02 | locus YDR335W, strain msn5, stronger effect = lower value 1.01 | locus YDR392W, strain spt3, stronger effect = lower value 0.998 | locus YEL003W, strain gim4, stronger effect = lower value 1.02 | locus YEL037C, strain rad23, stronger effect = lower value 1.02 | locus YEL061C, strain CIN8 (second series), stronger effect = lower value 1.02 | locus YER015W, strain faa2, stronger effect = lower value 1.02 | locus YER016W, strain bim1, stronger effect = lower value 0.996 | locus YER111C, strain swi4, stronger effect = lower value 1.01 | locus YER155C, strain BEM2 (second series), stronger effect = lower value 1.04 | locus YFR010W, strain ubp6, stronger effect = lower value 1.01 | locus YGL167C, strain pmr1, stronger effect = lower value 1.01 | locus YGL173C, strain kem1, stronger effect = lower value 1.02 | locus YGL227W, strain vid30, stronger effect = lower value 1.01 | locus YGL240W, strain doc1, stronger effect = lower value 1.02 | locus YGL253W, strain hxk2, stronger effect = lower value 1 | locus YHR013C, strain ard1, stronger effect = lower value 1.03 | locus YHR027C, strain rpn1, stronger effect = lower value 1.01 | locus YHR030C, strain SLT2, stronger effect = lower value 1.07 | locus YHR079C, strain IRE1, stronger effect = lower value 1.09 | locus YHR142W, strain chs7, stronger effect = lower value 1.02 | locus YJL092W, strain hpr5, stronger effect = lower value 1 | locus YJL095W, strain BCK1 (second series), stronger effect = lower value 1.01 | locus YJL095W, strain BCK1, stronger effect = lower value 1.01 | locus YJL115W, strain asf1, stronger effect = lower value 1.02 | locus YJL129C, strain trk1, stronger effect = lower value 0.999 | locus YJL154C, strain vps35, stronger effect = lower value 1.02 | locus YJL164C, strain tpk1, stronger effect = lower value 1 | locus YJL166W, strain qcr8, stronger effect = lower value 1.02 | locus YJL187C, strain SWE1, stronger effect = lower value 1.01 | locus YJR066W, strain TOR1, stronger effect = lower value 0.988 | locus YKL160W, strain elf1, stronger effect = lower value 1.01 | locus YKR026C, strain gcn3, stronger effect = lower value 0.999 | locus YKR091W, strain srl3, stronger effect = lower value 1.01 | locus YLL001W, strain dnm1, stronger effect = lower value 1.01 | locus YLL026W, stronger effect = lower value 1.01 | locus YLL041C, strain sdh2, stronger effect = lower value 0.997 | locus YLR027C, strain aat2, stronger effect = lower value 1 | locus YLR113W, strain HOG1, stronger effect = lower value 0.972 | locus YLR221C, strain rsa3, stronger effect = lower value 0.987 | locus YLR258W, strain gsy2, stronger effect = lower value 1.02 | locus YLR262C, strain YPT6 (second series), stronger effect = lower value 1.04 | locus YLR320W, strain mms22, stronger effect = lower value 1.03 | locus YLR342W, strain FKS1, stronger effect = lower value 1.01 | locus YLR357W, strain rsc2, stronger effect = lower value 1.01 | locus YLR370C, strain arc18, stronger effect = lower value 1.01 | locus YLR384C, strain iki3, stronger effect = lower value 1.01 | locus YML120C, strain ndi1, stronger effect = lower value 1.03 | locus YMR058W, strain fet3, stronger effect = lower value 1.01 | locus YMR125W, strain sto1, stronger effect = lower value 1.01 | locus YMR129W, stronger effect = lower value 1.02 | locus YMR205C, strain PFK2, stronger effect = lower value 1.01 | locus YMR231W, strain pep5, stronger effect = lower value 1.01 | locus YNL071W, strain lat1, stronger effect = lower value 1.02 | locus YNL183C, strain NPR1, stronger effect = lower value 0.971 | locus YNL209W, strain ssb2, stronger effect = lower value 1.01 | locus YNL248C, strain rpa49, stronger effect = lower value 1.02 | locus YNL322C, strain KRE1 (second series), stronger effect = lower value 1.01 | locus YNR049C, strain mso1, stronger effect = lower value 1.01 | locus YOR001W, strain rrp6, stronger effect = lower value 1.02 | locus YOR070C, strain gyp1, stronger effect = lower value 1.01 | locus YOR080W, strain dia2, stronger effect = lower value 1.02 | locus YOR083W, strain WHI5, stronger effect = lower value 0.979 | locus YOR106W, strain vam3, stronger effect = lower value 1.02 | locus YOR231W, strain MKK1, stronger effect = lower value 1.05 | locus YOR265W, strain rbl2, stronger effect = lower value 1.01 | locus YOR270C, strain vph1, stronger effect = lower value 1.02 | locus YOR290C, strain snf2, stronger effect = lower value 1.01 | locus YPL051W, strain arl3, stronger effect = lower value 1.01 | locus YPL078C, strain atp4, stronger effect = lower value 1.02 | locus YPL106C, strain sse1, stronger effect = lower value 1.02 | locus YPL240C, strain hsp82, stronger effect = lower value 1 | locus YPL256C, strain CLN2, stronger effect = lower value 1.08
